Experimental data taken from PubChem BioAssay AID504773 (Broad Institute, 2011).
Entries with a potency or affinity are not part of this list. The source made the active and inactive calls.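 The calls were made as follows: active = polarization signal falls with dose and the fitted half-maximal concentration is at or below ten times the sample's top valid dose; inconclusive = flat curve at 30 to 70% inhibition, or poor fit; inactive = signal rises, flat within 30%, or potency beyond limit.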

Target: Golgi-associated PDZ and coiled-coil motif-containing protein (Homo sapiens) (UniProt Q9HD26)
Assay: CAL PDZ peptide-binding inhibitors, dose response, biochemical, fluorescence polarization, Cerulean-tagged CAL PDZ, cherry-picks (AID 504773)
Settings: 1 h; series mostly up to 50 µM

outcome, inactive:
CCn1c(=O)c(C(C)=O)c(O)c2ccccc21
COc1cc(Cl)c(CN2CCCC(CO)(Cc3cccc(Cl)c3)C2)cc1OC (configuration not stated)
COc1ccc(C(CNC(=O)COc2ccccc2-c2ccccc2)N2CCOCC2)cc1 (configuration not stated)
CN1CC(=O)N(CC(=O)Nc2ccc(Br)cc2F)C1=O
C(=N\N1CCOCC1)/c1nc(-c2ccccc2)n2ccccc12
COC(=O)C1CCN(C(=O)/C(C)=C\c2ccccc2)CC1
C=CCn1c(NC(=O)c2ccco2)nc2ccccc21
CCOC(=O)c1c(CN2CCOCC2)oc2ccc(OC(C)=O)cc12
O=C(Oc1c(CN2CCOCC2)cc(Cl)c2cccnc12)c1ccc(F)cc1
O=C(COC(=O)CNC(=O)c1cccc([N+](=O)[O-])c1)NCc1ccco1
COCCCNC(=O)c1cc(S(=O)(=O)N2CCOCC2)ccc1SCc1cccc(OC)c1OC
Oc1ccccc1N=Cc1c(O)ccc2oc3c(c12)CCCC3
O=C(NCc1ccccn1)Nc1ccc(F)c(Cl)c1
CCOc1ccc(C(=O)NC2CC3CCCC(C2)N3Cc2ccccc2)cc1 (configuration not stated)
CC(C)CNC(=O)CC1Nc2ccccc2NC1=O (configuration not stated)
CCc1nc2ccccc2c(C(=O)Oc2cccc3cccnc23)c1C
Cc1nc2ccc(Br)cn2c1C(=O)N/N=C\c1ccc(C(C)C)cc1
COc1ccc(Br)c(C(=O)NC2CCCC2)c1
Fc1ccc(-n2c(-c3ccc4ccccc4n3)n[nH]c2=S)cc1Cl
O=C(COC(=O)c1cccc(O)c1)NC(=O)Cc1ccccc1
COc1ccc(C2/C(=C(/O)c3ccc(C)cc3)C(=O)C(=O)N2C)c(OC)c1 (configuration not stated)
CCCSC1=N/C(=C\c2ccc([N+](=O)[O-])o2)C(=O)S1
COc1cc(OC)cc(C(=O)N[C@H](C(=O)Nc2nc3ccc(S(C)(=O)=O)cc3s2)C(C)C)c1
COc1ccc(N2CCN(C(=O)c3cccc4nc(C)oc34)CC2)cc1
C/C(=N\NC(=O)c1cc(-c2ccc(C)s2)nc2ccccc12)c1cccnc1
O=C1OC2(CCCCC2)OC(=O)C1=CNc1nc2ccccc2s1
CCOc1ccccc1N(CC(=O)Nc1cccc2ccccc12)S(C)(=O)=O
Oc1ccc(C=Nc2cccc3ccccc23)c(O)c1
CCOCCCNC(=S)N1CCN(c2nc(-c3ccccc3)cs2)CC1
CC(C)Oc1ccc(C(=O)Nc2ccc(S(=O)(=O)N3CCN(C)CC3)cc2)cc1
CCC(C)NC(=O)C1CCCN(C(=O)Nc2ccc(F)cc2)C1 (configuration not stated)
C/C(CC(=O)Nc1ccc(C)c(Cl)c1)=N\NC(=O)Cc1cnc(N)s1
COC(=O)CN1C(=O)N/C(=C/c2cc(Cl)c(OC)c(OC)c2)C1=O
Cc1ccc(CN(Cc2cccnc2)C(=S)Nc2cccc(Cl)c2C)cc1
C=CCNC(=S)Nc1ccc(C)c(S(=O)(=O)N2CCCCC2)c1
O=C(O)CCCC(=O)N1N=C(c2ccccc2)CC1c1ccc2c(c1)OCO2 (configuration not stated)
COc1ccc(S(=O)(=O)N2CC(=O)Nc3ccccc32)cc1F
